# CCHF vOTU inh = CCHFV vOTU protease inhibition; Pep-AMC fluorescence; inhibition, % at 11.5 µM; hit rate 0.55% among 370,000; AID 651958; also: 0% = vehicle wells with enzyme and 100% = no enzyme wells
# GDH-TPI counter-1 = GDH-TPI coupled enzyme inhibition counter-screen. GDH-TPI coupled enzyme counterscreen, NADH absorbance. inhibition, % at 4.8 µM. hit rate 1.2% among 360,000. AID 588335;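 also: 0% = DMSO wells and 100% = wells lacking the enzyme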
# BH1578 lux ind = inducers of Vibrio cholerae quorum light production without autoinducers; V. cholerae BH1578 lux reporter, luminescence, 6 h; activation, % at 18.7 µM; hit rate 0.16% among 350,000; AID 588436; in the data active = activation mostly above about 9.7%, no sharp cut-off
# Mtb FBA inh = Mtb fructose-bisphosphate aldolase inhibition | P9WQA3 | purified M. tuberculosis FBA, fluorescence read-out | inhibition, % at 1 µM | hit rate 2.3% among 360,000; in the data active = inhibition above about 27%;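 also: 0% = vehicle and 100% = reference inhibitor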
# Target sequence (P9WQA3 whole entry, looked up): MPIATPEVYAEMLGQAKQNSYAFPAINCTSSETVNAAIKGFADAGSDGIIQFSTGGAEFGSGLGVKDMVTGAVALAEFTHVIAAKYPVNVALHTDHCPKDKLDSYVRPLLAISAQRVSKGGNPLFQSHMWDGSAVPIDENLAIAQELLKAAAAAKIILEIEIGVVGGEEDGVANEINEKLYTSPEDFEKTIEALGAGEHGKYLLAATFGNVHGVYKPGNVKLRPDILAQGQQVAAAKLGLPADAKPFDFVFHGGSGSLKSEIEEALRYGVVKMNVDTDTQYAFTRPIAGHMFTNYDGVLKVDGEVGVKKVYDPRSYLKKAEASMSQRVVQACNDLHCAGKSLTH
# Mtb FBA inh conf = confirmation of M. tuberculosis fructose-bisphosphate aldolase inhibitors | purified M. tuberculosis FBA, fluorescence read-out | shares compounds with Mtb FBA inh | inhibition, % at 1 µM | hit rate 78% among 5,600; in the data active = inhibition above about 27%;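 also: 0% = vehicle wells and 100% = reference inhibitor wells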
# GDH-TPI counter-2 = inhibits GDH-TPI coupling enzymes, flagging Mtb FBA hits; shares compounds with Mtb FBA inh; inhibition, % at 1 µM; GDH-TPI coupled enzyme counterscreen, fluorescence; hit rate 81% among 5,600; AID 652141; in the data active = inhibition above about 10%
# Active calls of the source: *; i = inactive; x = not tested or not shown; + = active, no number. An excerpt weighted towards active compounds, which were near 3.9% of everything screened. Rule as the data show it, unless noted: active = inhibition above about 30%; inactive = the rest.
SMILES,CCHF vOTU inh,GDH-TPI counter-1,BH1578 lux ind,Mtb FBA inh,Mtb FBA inh conf,GDH-TPI counter-2
COc1ccc(Cn2c(/C=C/c3ccccc3)nc3ccccc32)cc1,-29.3,14.8,i,48.2*,168.6*,137.9*
Cc1ccc(C(C(=O)NCC2CCCO2)N(C(=O)c2snc(C(N)=O)c2N)c2ccccc2F)o1 (stereo not given),-67.9,9.0,-0.3,33.2*,58.8*,39.2*
COc1ccc(N(C)C(=O)CCC(=O)Nc2ccc3nc(N4CCOCC4)cc(C)c3c2)c(OC)c1,-51.2,5.8,2.2,14.3,x,x
O=C(CN1CCCC1)Nc1c2c(nc3ccccc13)N(Cc1ccccc1)CC2,-23.6,9.0,-0.4,30.6*,46.2*,34.4*
Cc1cccn2c(=O)c3cc(C(=O)NC4CCCC4)sc3nc12,-103.5,17.4,i,91.2*,66.5*,50.9*
O=C(CSc1nnc(CNC(=O)c2c(F)cccc2Cl)o1)NC1CCCC1,10.7,0.9,-0.3,2.4,x,x
Cc1ccc(-n2c(O)c(C=Nc3ccccc3-c3n[nH]c(=S)[nH]c3=O)c3ccccc3c2=O)cc1C,8.7,14.4,i,4.9,x,x
COc1cccc(/C=C2\SC(=O)N(CCC(=O)NC3CCS(=O)(=O)C3)C2=O)c1 (stereo not given),12.6,27.4,i,-3.5,x,x
CC(C)(C)c1ccc(C(=O)CCC(=O)NCc2ccccc2)cc1,8.4,-0.3,-5.7,0.6,x,x
Cc1ccc(-c2cc(-c3ccccc3)c(C#N)c(N)n2)o1,-73.8,8.9,-3.1,28.5*,148.4*,125.3*
COc1cc(-c2nc3cccc(C)n3c2NCC2CCCO2)ccc1O (stereo not given),-10.9,-9.8,-3.6,29.1*,+,+
CCCC(=O)c1cc2ccccc2oc1=O,-5.4,0.0,2.9,0.9,x,x
Cc1ccc2nc(NC(=O)/C=C/c3ccc4c(c3)OCO4)sc2c1,3.3,4.5,-1.7,2.8,x,x
CCc1cc2c(=O)c(-c3cnn(-c4ccccc4)c3)c(C)oc2c(CN2CCCCC2)c1O,-6.8,21.5,-0.5,41.2*,+,+
COc1ccc(OC)c(S(=O)(=O)Nc2cccc3ccccc23)c1,-7.5,-2.3,-0.5,1.9,x,x
CCC(C)N(C(=O)CSc1nnc(NC(C)C)s1)C1CCS(=O)(=O)C1 (stereo not given),-5.2,2.8,-12.5,2.0,x,x
CCC(Sc1nc2ccsc2c(=O)n1Cc1ccc(C(=O)O)cc1)C(=O)Nc1cc(Cl)ccc1C (stereo not given),8.4,-4.4,i,0.9,x,x
CCCCN(C)C(=O)c1ccc(Nc2nc(C(N)CCc3ccccc3)cs2)nc1 (stereo not given),25.1,6.2,-3.0,6.7,x,x
COc1cc2c(cc1OC)C(C)N(C(=O)c1cc(Cl)nc(Cl)c1)CC2 (stereo not given),-1.4,-2.6,i,1.4,x,x
COCCN(Cc1cc2cc3c(cc2nc1Cl)OCO3)C(=O)c1ccc(C)cc1,9.2,21.8,-6.7,1.0,x,x
Cc1[nH]oc(=O)c1N=Nc1ccccc1,4.4,23.3,-0.2,-5.3,x,x
Cn1c(CCNC(=O)c2ccco2)nc2cc(NC(=O)C3CCCCC3)ccc21,6.4,-2.3,-0.6,2.4,x,x
CC(C)(C)C(=O)/C=c1\[nH]c(=O)/c(=C\c2ccc(F)cc2)s1,19.9,20.2,i,-2.9,x,x
O=C(Nc1ccc(S(=O)(=O)N2CCOCC2)cc1)c1cc(S(=O)(=O)N2CCOCC2)ccc1Cl,-1.3,2.1,i,0.7,x,x
Nc1c(-c2ccccc2)nc(Cl)nc1-c1ccccc1,-178.9,12.2,i,42.8*,-3.3,-1.9
SMILES,CCHF vOTU inh,GDH-TPI counter-1,BH1578 lux ind,Mtb FBA inh,Mtb FBA inh conf,GDH-TPI counter-2
COc1ccc(-c2nc3ccccc3n2Cc2ccccc2)cc1,5.9,2.7,i,10.1,x,x
COCCNC(=S)N(CCO)Cc1cc2cc3c(cc2[nH]c1=O)OCO3,-33.8,22.4,-8.3,30.8*,121.9*,91.9*
CCc1nc2ccc(C(=O)N3CCN(C(C)=O)CC3)cn2c1N(CC)C(C)=O,-6.5,3.0,-4.5,3.1,x,x
Nc1ccc2ccccc2c1,-2.7,3.5,i,28.4*,40.1*,34.4*
CC(=O)Nc1nn(C)c2nc(C)cc(C)c12,-15.4,-12.6,1.1,39.4*,58.8*,49.6*
CCOC(=O)CNC(=O)CSc1nc2sc(C)c(C)c2c(=O)n1C,-2.5,12.6,3.1,-1.5,x,x
O=C(CNC1CCCCC1)Nc1cc(S(=O)(=O)N2CCOCC2)ccc1Cl,-11.5,3.1,i,105.9*,+,+
COc1ccc2oc(=O)c(C(=O)N3CCN(C(=O)c4ccco4)CC3)cc2c1,-46.9,1.5,-0.5,34.4*,114.8*,76.4*
Cc1cc(=O)oc2cc(OCC(=O)N3CCN(Cc4ccccc4)CC3)ccc12,-4.7,16.8,i,35.2*,9.3,-3.3
CCCCc1cc(=O)oc2cc(OCC(=O)N3CCC(C(N)=O)CC3)ccc12,-2.6,5.9,-0.3,24.1,x,x
Cc1c(C)c2ccc(OC(C)C(=O)NCCN3CCOCC3)c(C)c2oc1=O (stereo not given),4.2,9.4,2.4,47.0*,+,+
CCC(=O)Nc1cc2nn(-c3ccc(OC)cc3)nc2cc1C,-55.7,3.3,i,65.9*,39.0*,27.9*
CN(C)S(=O)(=O)c1cccc(NC(=O)c2cc3c(=O)n4ccccc4nc3s2)c1,-9.8,9.6,-0.5,4.5,x,x
c1ccc2nc3ccccc3nc2c1,-9.7,3.9,-0.5,4.2,x,x
O=C(NC1CCCCC1)c1cc(S(=O)(=O)N2CCCC2)ccc1Cl,21.6,0.0,-2.1,104.2*,76.9*,57.8*
CCOc1cc(/C=N/NC(=O)CCCC(=O)NC2CCCCC2)ccc1O,11.0,12.4,1.0,55.7*,23.7,13.9*
CCS(=O)(=O)c1ccc2c(c1)NC(=O)C(CCCl)O2 (stereo not given),-12.7,-3.1,i,77.6*,140.1*,112.0*
O=C(CN1CCCCC1)NC1CCc2cc3c(cc21)CCC3 (stereo not given),-10.8,3.1,0.6,-0.1,x,x
CCc1c(C)c2ccc(OC(C)C(=O)NC(Cc3c[nH]c4ccc(O)cc34)C(=O)O)c(C)c2oc1=O (stereo not given),-8.8,27.4,-0.6,42.8*,x,+
Cc1ccc(C(=O)NCc2cccnc2)cc1S(=O)(=O)Nc1ccccc1,-13.5,0.0,0.0,3.6,x,x
Cc1ccc(F)c(NC(=S)Nc2cccc3ccccc23)c1,-16.4,6.5,-0.3,46.0*,55.2*,49.6*
CCCNC(=O)c1cn(CC)c2cc(N3CCN(C(=O)c4ccco4)CC3)c(F)cc2c1=O,-23.9,10.3,-0.3,79.9*,142.2*,113.0*
N=c1oc2ccc3ccccc3c2cc1C(N)=S,-141.3,4.8,-0.4,104.4*,33.5*,16.8*

# Source: PubChem BioAssay
